# The supplement of paper PMC13380429
# Counter-ions that a name gives are not always drawn.
# Legend:
# [1] = test system: Vero E6 infected with SARS-CoV-2; assay: morphology score (similarity to uninfected cells); higher = more like uninfected cells; settings: 24 h
# [2] = test system: Vero E6 infected with SARS-CoV-2; assay: SARS-CoV-2 infection rate relative to infected DMSO; higher = more infection, active = 60 or less; settings: 24 h
Structure (SMILES),morphology score [1],SARS-CoV-2 infection rate [2]
Clc1ccccc1C(c1ccccc1)(c1ccccc1)n1cccn1 (10 µM),0.0967,100% (inactive)
CC(C)c1cc2c(cc1S(=O)(=O)O)[C@@]1(C)CCC[C@@](C)(C(=O)O)[C@@H]1CC2 [ecabet] (10 µM),0.0527,102% (inactive)
O=C(CSc1nc2c(c(=O)n1-c1ccccc1)SCC2)Nc1ccc(-c2ccccc2)cn1 (10 µM),0.109,112% (inactive)
NC(=O)Nc1sc(-c2ccc(F)cc2)cc1C(N)=O (0.833333 µM),0.0683,95.5% (inactive)
COc1cc(OC)c(OC)cc1C=O [asaraldehyde] (10 µM),-0.0171,110% (inactive)
C[C@]12COC(=O)C[C@@H]1CC[C@@H]1[C@@H]2CC[C@@]2(C)[C@H]1CC[C@]2(C)O [Oxandrolone] (10 µM),0.0356,112% (inactive)
CC(=O)O[C@H]1C[C@@H]2CC[C@@H]3[C@H](CC[C@@]4(C)[C@H]3C[C@H]([N+]3(C)CCCCC3)[C@@H]4OC(C)=O)[C@@]2(C)C[C@@H]1[N+]1(C)CCCCC1 [pancuronium] (10 µM),0.254,102% (inactive)
C=CC(=O)Nc1cc2c(Nc3ccc(F)c(Cl)c3)ncnc2cc1OCCCN1CCOCC1 [canertinib] (10 µM),-0.116,107% (inactive)
CC(C)(Sc1ccncc1-c1ccc(C#N)c2ccccc12)C(=O)O [verinurad] (10 µM),0.122,98% (inactive)
COc1cc(N)c(Cl)cc1C(=O)OCCN1CCCCC1 (10 µM),0.128,110% (inactive)
N=C(NCc1ccc(Cl)cc1)SCCCc1c[nH]cn1 [clobenpropit] (10 µM),0.14,104% (inactive)
COc1cccc(OC)c1-c1cc(C(=O)N[C@@H](CC(C)C)C(=O)O)nn1-c1ccnc2cc(Cl)ccc12 (10 µM),-0.0246,114% (inactive)
CO[C@@H]1[C@H](O)[C@@H](CO)O[C@H]1n1cnc2c(NC3CCCCC3)ncnc21 (10 µM),-0.0183,108% (inactive)
NCCc1c[nH]c2ccc(O)cc12 [serotonin] (10 µM),0.0634,108% (inactive)
NCCNC(=O)c1ccc(Cl)cn1 [lazabemide] (10 µM),0.0341,106% (inactive)
COc1[nH]c2ccc(F)cc2c1C(=O)OCC1CCN(CCNS(C)(=O)=O)CC1 (10 µM),0.0361,106% (inactive)
CC(C)(C)C(=O)OCOP(=O)(COCCn1cnc2c(N)ncnc21)OCOC(=O)C(C)(C)C [adefovir-dipivoxil] (10 µM),-0.117,124% (inactive)
CCCc1nn(C)c2c(=O)[nH]c(-c3cc(S(=O)(=O)N4CCN(C)CC4)ccc3OCC)nc12 [sildenafil] (10 µM),0.056,109% (inactive)
CC[C@@H](c1cccc(O)c1)[C@@H](C)CN(C)C [Tapentadol (hydrochloride)] (10 µM),0.0731,108% (inactive)

Structure (SMILES),morphology score [1],SARS-CoV-2 infection rate [2]
COC(=O)N[C@H](C(=O)N1CC2(CC2)C[C@H]1c1nc(-c2ccc3c(c2)C(F)(F)c2cc(-c4ccc5[nH]c([C@@H]6[C@H]7CC[C@H](C7)N6C(=O)[C@@H](NC(=O)OC)C(C)C)nc5c4)ccc2-3)c[nH]1)C(C)C [ledipasvir] (10 µM),0.191,99.5% (inactive)
COc1cc2ncnc(Nc3ccc(F)c(Cl)c3)c2cc1NC(=O)/C=C/CN1CCCCC1 [dacomitinib] (0.833333 µM),-0.0483,103% (inactive)
CO[C@H]1/C=C/O[C@@]2(C)Oc3c(C)c(O)c4c(O)c(c(/C=N/N5CCN(C)CC5)c(O)c4c3C2=O)NC(=O)/C(C)=C\C=C\[C@H](C)[C@H](O)[C@@H](C)[C@@H](O)[C@@H](C)[C@H](OC(C)=O)[C@@H]1C [rifampin] (0.833333 µM),-0.0289,112% (inactive)
N[C@H]1CC[C@H](N[C@@H]2C[C@H]2c2ccccc2)CC1 (10 µM),0.432,79.5% (inactive)
CCN(CC)Cc1nccn1-c1ccc([N+](=O)[O-])cc1C(=O)c1ccccc1Cl [nizofenone] (10 µM),0.148,98% (inactive)
CN1Cc2c(N)cccc2C(c2ccccc2)C1 (centres undefined) [nomifensine] (10 µM),-0.106,109% (inactive)
CCCCCN(C)CCC(O)(P(=O)(O)O)P(=O)(O)O [ibandronate] (10 µM),-0.0259,111% (inactive)
COc1ccc(-c2nc(N3CCOCC3)c3sc(CN(C)c4ncc(C(=O)NO)cn4)cc3n2)cn1 (10 µM),-0.449,116% (inactive)
COc1ccc2[nH]c([S+]([O-])Cc3ncc(C)c(OC)c3C)nc2n1 (centres undefined) [tenatoprazole] (10 µM),0.162,105% (inactive)
COC(=O)Nc1nc2cc([S+]([O-])c3ccccc3)ccc2[nH]1 (centres undefined) [oxfendazole] (10 µM),0.15,101% (inactive)
N=C(N)NCCC[C@H](NC(=O)[C@@H]1CCCN1C(=O)[C@@H]1CSSC[C@H](N)C(=O)N[C@@H](Cc2ccc(O)cc2)C(=O)N[C@@H](Cc2ccccc2)C(=O)N[C@@H](CCC(N)=O)C(=O)N[C@@H](CC(N)=O)C(=O)N1)C(=O)NCC(N)=O [vasopressin] (10 µM),0.0923,95.5% (inactive)
C[C@]12CC[C@@H]3c4ccc(OC(=O)N(CCCl)CCCl)cc4CC[C@H]3[C@@H]1CC[C@@H]2OP(=O)(O)O [estramustine-phosphate] (10 µM),0.0729,100% (inactive)
Oc1cc2c(cc1O)[C@H]1c3ccccc3CN[C@@H]1CC2 (racemic) [dihydrexidine] (10 µM),-0.0209,101% (inactive)
Nc1c2ccccc2nc2ccccc12 [9-aminoacridine] (0.833333 µM),0.102,106% (inactive)
CN(CC[C@@H](Oc1ccc(-c2ccccc2)cc1)c1ccc(F)cc1)CC(=O)O (10 µM),0.036,108% (inactive)
CCC[N+]12[C@H](O)[C@@H](CC)[C@@H]3C[C@H]1[C@@H]1N(C)c4ccccc4[C@]14C[C@H]2[C@@H]3[C@H]4O [neo-gilurytmal] (10 µM),-0.0363,116% (inactive)
CCn1cc(C(=O)O)c(=O)c2cc(F)c(N3CCNC(C)C3)c(F)c21 (centres undefined) [lomefloxacin] (10 µM),0.0917,96.5% (inactive)
CC(C)CCNc1ncccc1C(=O)N1CCN(Cc2ccccc2)CC1 (10 µM),-0.0116,114% (inactive)
c1ccc(-c2oc3ncnc(NC[C@@H]4CCCO4)c3c2-c2ccccc2)cc1 (10 µM),0.0044,106% (inactive)

Structure (SMILES),morphology score [1],SARS-CoV-2 infection rate [2]
Cc1cc(OCCN2CCOCC2)nn1-c1ccc2ccccc2c1 (10 µM),0.0539,99.5% (inactive)
C[C@@H]1CC[C@@]2(OC1)O[C@H]1C[C@H]3[C@@H]4CC=C5C[C@@H](O[C@@H]6O[C@H](CO)[C@@H](O[C@@H]7O[C@@H](C)[C@H](O)[C@@H](O)[C@H]7O)[C@H](O)[C@H]6O[C@@H]6O[C@@H](C)[C@H](O)[C@@H](O)[C@H]6O)CC[C@]5(C)[C@H]4CC[C@]3(C)[C@H]1[C@@H]2C [dioscin] (10 µM),0.0193,101% (inactive)
NC(CO)(CO)CO [trometamol] (10 µM),-0.0719,106% (inactive)
O=C(NCc1ccc(F)cc1)N1CCN2C(=O)OC(c3ccccc3)(c3ccccc3)[C@@H]2C1 (racemic) (10 µM),0.069,97% (inactive)
O=c1[nH]c(CCl)nc2sc3c(c12)CCCC3 (10 µM),0.193,104% (inactive)
CNC(=O)c1ccc2c(c1)S(=O)(=O)c1ccccc1C2=O (10 µM),-0.0141,108% (inactive)
CC(C)=CCC[C@](C)(O)[C@@H]1CC=C(C)CC1 [levomenol] (10 µM),-0.0548,104% (inactive)
C[C@H]1CN(C[C@H](Cc2ccccc2)C(=O)NCC(=O)O)CC[C@@]1(C)c1cccc(O)c1 [alvimopan] (10 µM),0.116,106% (inactive)
C/C(=N\NC(=S)N1CCC1)c1ccccn1 (0.833333 µM),0.0268,114% (inactive)
CCC(C/C=C/c1ccccc1)(c1ccccc1)N(C)CC1CC1 (centres undefined) [igmesine] (10 µM),0.316,97.5% (inactive)
Cc1cc(-c2cc(OC(=O)c3ccccc3)ccc2Cl)cc2nnc(Nc3ccc(OCCN4CCCC4)cc3)nc12 (10 µM),-0.0439,114% (inactive)
O=C1C[C@@H](c2ccc(O)cc2)Oc2cc(O)ccc21 (10 µM),0.025,110% (inactive)
CCN[C@H]1CN(CCCOC)S(=O)(=O)c2sc(S(N)(=O)=O)cc21 [brinzolamide] (10 µM),0.267,69% (inactive)
O=C1CS[C@@H](c2ccccc2Cl)c2cc(Cl)ccc2N1 (racemic) (10 µM),0.245,89% (inactive)
C=CCc1cccc(/C=N/NC(=O)CN2CCN(Cc3ccccc3)CC2)c1O (0.833333 µM),0.152,100% (inactive)
Oc1c(I)cc(I)c2cccnc12 [iodoquinol] (0.833333 µM),0.155,99.5% (inactive)
NC1(c2ccc(-c3nc4ccn5c(=O)[nH]nc5c4cc3-c3ccccc3)cc2)CCC1 (0.833333 µM),0.255,106% (inactive)
CC#CCOC(=O)c1c(C)nc2sc3c(c2c1N)CCC(O)C3 (centres undefined) (10 µM),0.151,93% (inactive)
"CC1(C)[C@@H]2C[C@@H](O)[C@@](C)(O)[C@H]1C2 [2,3-cis/exo-pinanediol] (10 µM)",0.0892,95.5% (inactive)
